# Assay results: PubChem BioAssay (NCI)
# The panel holds about 83,000 compounds, 20% with a hit somewhere; the sample as a whole holds those more often.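 Single-dose data. Exposure time 48 hours. Values below 10 considered active.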 Active and inactive are the calls of the source.
# Test system: TK-10 renal
# Assay: NCI-60 one-dose screen, 48 h (100 = growth as untreated, 0 = no growth, -100 = all killed)
# Details: 10 µM unless noted
# Method: Growth inhibition of the TK-10 human tumor cell line is measured as a screen for anti-cancer activity. Cells are grown in 96 well plates and exposed to the test compound for 48 hours. Compounds are tested at a single concentration, which is 10^-5 M for most compounds. The reported endpoint is percent growth (GI% or GIPRCNT), where numbers from 0 - 100% represent growth inhibition, and numbers from -100% - 0 represent cell death. For example, a value of 40 represents 60% growth inhibition. A value of 0 means no net growth occurred over the course of the experiment. A value of -40 indicates 40% of cells at the beginning of the experiment died by the end of the experiment. A value of -100 means all cells are dead at the end of the experiment.
# NCI-60 Human Tumor Cell Lines Screen was performed using the standard one-dose NCI protocol, which is described in more detail at https://dtp.cancer.gov/discovery_development/nci-60/default.htm.
# Compounds with GIPRCNT values below 10 were considered active. Activity score was based on GIPRCNT using the following formula: […]
# Score is 0 for GIPRCNT values of 100 or above, 50 for GIPRCNT values of 0, and 100 for GIPRCNT values of -100.
row,SMILES,growth
1,C=CC(=O)N1CCC=C(c2cc3c(N[C@H](C)c4ccccc4)ncnc3[nH]2)C1,-5.86% (active)
2,Cc1cc(C)c2sc(=O)n(Cc3nnc(SCCC(=O)O)o3)c2n1,103% (inactive)
3,CS(=O)(=O)c1ncc(-c2ccccc2)cn1,97.3% (inactive)
4,Clc1nc2ccccc2nc1-c1nnc(C2CCCCC2)o1,105% (inactive)
5,COc1cc(/C=N/NC(=O)c2cn(C3CC3)c3c(OC)c(N4CC5CCCNC5C4)c(F)cc3c2=O)ccc1O (stereo not given),119% (inactive)
6,Cn1cc(-c2nnc(N)nc2-c2c[nH]c3ccc(F)cc23)c2cc(F)ccc21,121% (inactive)
7,O=C(CCn1c[n+](CC(=O)c2ccc(F)cc2)c2ccccc21)Nc1cccc2cccnc12,107% (inactive)
8,C#CCNC1CCC(c2csc(C#C)n2)=C1C (stereo not given),130% (inactive)
9,N/C(=N\C(N)=N\c1nc2ccccc2s1)c1ccc2ccccc2c1,126% (inactive)
10,CN(C)CCCOc1ccc2c(c1)CN(C(=O)c1cc(C(=O)N3Cc4cccc(F)c4C3)ccc1O)C2,122% (inactive)
11,CCN(CC)c1ccc2c(c1)Oc1nc(N)c(C#N)c(N)c1C2Sc1ccc(C)cc1 (stereo not given),-90.6% (active)
12,Cc1noc(C)c1CSc1nc2ccccc2n1-c1ccccc1,58.9% (inactive)
13,O=c1[nH]c(Sc2sc3ccc(Cl)cc3c2CBr)nc(=S)[nH]1,46.2% (inactive)
14,C=C=COc1cccc(/C(N)=N/C(N)=N/c2nc3ccccc3s2)c1,133% (inactive)
15,O=C(c1ccc(O)cc1)[C@@H]1CN[C@@]2(C(=O)Nc3ccccc32)[C@H]1c1ccc(F)cc1,123% (inactive)
16,CCOC(=O)c1c(N)c(C#N)cn1-c1cc(OC)c(OC)c(OC)c1,99.5% (inactive)
17,Cc1ccc(N2C(=O)/C(=C/C=C/c3ccco3)SC2=S)cc1,117% (inactive)
18,C=CC(=O)N1CC=C(c2cc3c(N[C@H](C)c4ccccc4)ncnc3[nH]2)CC1,-3.79% (active)
19,CCCn1cnc2c(c1=N)C(c1ccc(OC)cc1)c1sc3c(C)cccc3c1O2 (stereo not given),94.2% (inactive)
20,COc1ccc(C2CC(c3ccc(Nc4nc(NCCO)nc(N5CCOCC5)n4)cc3)=Nc3c(N)nc(N)nc3N2)cc1 (stereo not given),115% (inactive)

row,SMILES,growth
1,COc1ccc(OC)c(-c2nc(SCC(=O)c3ccc(Br)cc3)nc(Nc3ccc(S(N)(=O)=O)cc3)c2C#N)c1,96.3% (inactive)
2,Cc1occc1-c1nc2s/c(=C/c3ccc(-c4cc(C(F)(F)F)ccc4Cl)o3)c(=O)n2n1,114% (inactive)
3,C=CCn1c(SCC(=O)Nc2ccc(C(=O)/C=C/c3ccc(Cl)cc3)cc2)nnc1-c1c[nH]c2ccccc12,103% (inactive)
4,COc1cc(Cn2cc3c(c2)-c2onc(CN4CCCC4)c2CC3)cc(OC)c1OC,111% (inactive)
5,COc1c(N2CC3CCCNC3C2)c(F)cc2c(=O)c(C(=O)N/N=C/c3c[nH]c4ccccc34)cn(C3CC3)c12 (stereo not given),137% (inactive)
6,CC1=N[C@@H]2CN(C(=O)OC(C)(C)C)C[C@@H]2n2c1cc1ccccc1c2=O,123% (inactive)
7,NC(N)=Nc1ccc(Oc2cccc(Nc3ccc(Br)c(C(F)(F)F)c3)c2)cn1,7.85% (active)
8,CC(c1ccccc1)N1CSc2nc3ncncc3n2C1 (stereo not given),42.6% (inactive)
9,C=C(C=O)[C@@H]1CC[C@]2(C)[C@H](CC=C3[C@H]4[C@@H](C)[C@H](C)CC[C@]4(C(=O)OC)CC[C@]32C)[C@@]1(C)CCC#N,35.7% (inactive)
10,N#Cc1cccc(NC(=O)c2cc(-c3ccc(F)cc3F)ccc2O)c1,19.3% (inactive)
11,COc1cccc(N2CCN(c3ncnc4c3[nH]c3ccc(F)cc34)C[C@H]2C)c1,95% (inactive)
12,CC1(C)NCCC[C@]2(C)[C@H]3C/C(=N\O)C4[C@@H]5C[C@@](C)(CO)CC[C@]5(C)CC[C@@]4(C)[C@]3(C)CC[C@@H]12 (stereo not given in full),107% (inactive)
13,CCC(CC)N1C(=O)/C(=c2\sc3n(c2=O)NC2C(N=3)N(CC)C(=O)N2CC)c2ccccc21 (stereo not given),127% (inactive)
14,Cc1cccc2c3c(sc12)C(c1ccc(F)cc1)C(C#N)=C(/N=C/c1ccc(Cl)cc1)O3 (stereo not given),106% (inactive)
15,CCn1c(SCC(=O)Nc2cccc(C(=O)/C=C/c3ccc(Br)cc3)c2)nc2ccccc2c1=O,104% (inactive)
16,Cc1ccc(CSc2nc(-c3ccc(Cl)cc3)c(C#N)c(N3CCNCC3)n2)cc1,99.7% (inactive)
17,CCO/C=N/C1=C(C#N)C(c2ccc(F)cc2)c2sc3c(C)cccc3c2O1 (stereo not given),66.4% (inactive)
18,C=CCN(C)S(=O)(=O)/N=C1\NC(=O)NC1=C(Cl)Cl,65.7% (inactive)
19,CCNC(=O)N1CCc2cc(OC)c(OCCc3ccc(OC)nc3)cc2C1c1ccc(OC)cc1C (stereo not given),59.9% (inactive)
20,O=C(Nc1cccc(Cl)c1)Nc1nc2ccc([N+](=O)[O-])cc2o1,8.49% (active)
